# Experimental data published in PubChem BioAssay (NCATS).
# Assay: qHTS profiling for inhibitors of Plasmodium falciparum (HB3) proliferation (AID 743324);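 further: 100% = DMSO vehicle wells and 0% = artemisinin-treated control wells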
# Details: Plasmodium falciparum HB3 blood-stage proliferation; at 28.7 µM (top of the series) unless noted
# In short: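 SYBR Green fluorescence (485 ex/535 em) of lysed cultures, incubated overnight at room temperature in the dark, quantifies parasite DNA. Infected erythrocytes at 0.3% parasitemia and 2.5% hematocrit were exposed 72 h; values normalized to DMSO and 0.29 uM artemisinin controls.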
row,SMILES,"remaining proliferation (% of control), lower = more inhibition"
1,CC(C)[C@]12O[C@H]1[C@@H]1O[C@]13[C@]1(O[C@H]1C[C@H]1C4=C(CC[C@@]13C)C(=O)OC4)[C@@H]2O,95.4%
2,CC(=O)Nc1ccc(OC[C@](C)(O)C(=O)Nc2ccc([N+](=O)[O-])c(C(F)(F)F)c2)cc1,71.3%
3,C1=CCOCc2cc(ccc2OCCN2CCCC2)Nc2nccc(n2)-c2cccc(c2)OCC1,115%
4,CCCCN1CCC(CNC(=O)c2c3n(c4ccccc24)CCCO3)CC1,74.4%
5,Cc1c(C(=O)Nc2cccc(C(F)(F)F)c2)cc(-c2ccccc2)n1CCCN1CCOCC1,9.01%
6,CC(C)(C)c1[nH]cnc1C=c1[nH]c(=O)c(=Cc2ccccc2)[nH]c1=O,37.2%
7,C=CCON=C(C[C@H]1O[C@@H]2O[C@]3(C)CC[C@@H]4[C@H](C)CC[C@@H]([C@H]1C)[C@@]24OO3)[C@H]1O[C@@H]2O[C@]3(C)CC[C@H]4[C@H](C)CC[C@@H]([C@@H]1C)[C@@]24OO3,0.0213%
8,Nc1nc(-c2nn(Cc3ccccc3F)c3ncccc23)nc(N)c1N1CCOCC1,67.6%
9,CC(C)[C@H]1C(=O)N[C@H](CO)Cc2c[nH]c3cccc(c23)N1C,80%
10,O=C(Oc1ccc([N+](=O)[O-])cc1)N1CCC(C(O)(c2ccc3c(c2)OCO3)c2ccc3c(c2)OCO3)CC1,75.8%
11,Cc1ccccc1-n1c(Cn2cnc3c(N)ncnc32)nc2cccc(C)c2c1=O,24.9%
12,Cc1nc(-c2ccc(-c3ccc(C(=O)N4CCc5cc6c(cc54)C4(CCN(C)CC4)CO6)cc3)c(C)c2)no1,17.2%
13,O=C(O)c1ccc(O)c2ncc(N3CCOCC3)cc12,35.5%
14,COc1ccc2c(c1)CC[C@H]1[C@@H]2CC[C@]2(C)[C@@H](NCCCCCCN3C(=O)C=CC3=O)CC[C@H]12,50.7%
15,CC1CC(C)C(=O)C(C(O)CC2CC(=O)NC(=O)C2)C1 (configuration not stated),-0.376% [at 57.5 µM]

# Assay: qHTS profiling of the MIPE4 collection as inhibitors of Plasmodium falciparum (3D7) proliferation (AID 743344);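 further: scaled between DMSO vehicle wells and 0.29 µM artemisinin as full inhibition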
# Details: P. falciparum 3D7 in erythrocytes, SYBR Green DNA fluorescence, 72 h; at 28.5 µM (top of the series)
# In short: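 Parasite DNA was quantified by SYBR Green I fluorescence (ex 485, em 535 nm) after overnight lysis in saponin/Triton buffer at room temperature. Cultures at 0.3% parasitemia and 2.5% hematocrit were first exposed to compound for 72 h at 37 C; signals were normalised to artemisinin (0.29 uM) and vehicle wells.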
row,SMILES,"parasite growth, % of DMSO control [%]"
1,CC(=O)Nc1ccc(OC[C@](C)(O)C(=O)Nc2ccc([N+](=O)[O-])c(C(F)(F)F)c2)cc1,70.7
2,COc1ccc2c(c1)[C@]13CCCCC1C(C2)N(C)CC3 (some centres not stated),92.5
3,Cc1c(C(=O)Nc2cccc(C(F)(F)F)c2)cc(-c2ccccc2)n1CCCN1CCOCC1,19.9
4,CCOC(=O)c1c(C(C#N)=CN)c2ccc(Cl)c(Cl)c2n1C,90
5,C=CCON=C(C[C@H]1O[C@@H]2O[C@]3(C)CC[C@@H]4[C@H](C)CC[C@@H]([C@H]1C)[C@@]24OO3)[C@H]1O[C@@H]2O[C@]3(C)CC[C@H]4[C@H](C)CC[C@@H]([C@@H]1C)[C@@]24OO3,21.6
6,c1cc2c(cc1[C@H]1OC[C@H]3[C@H]1CO[C@H]3c1ccc3c(c1)OCO3)OCO2,104
7,CCCC[N+]1(C)[C@H]2CC(OC(=O)[C@H](CO)c3ccccc3)C[C@H]1[C@H]1O[C@H]12 (some centres not stated),98.9
8,O=C(Oc1ccc([N+](=O)[O-])cc1)N1CCN(Cc2cccc(Oc3ccccc3)c2)CC1,95.8
9,CC(C)N(CCNC(=O)CN1CCCC1=O)C(C)C,101
10,C[C@]12CC[C@H]3[C@@H](CCC4=CC(=O)CC[C@@]43C)[C@H]1CC[C@H]2O,78.5
11,CC(C)[C@H]1C(=O)N[C@H](CO)Cc2c[nH]c3cccc(c23)N1C,87.1
12,O=C(O)CNC(=O)c1c(O)c2ccccc2n(Cc2ccccc2)c1=O,88
13,COc1cc([C@@H]2c3cc4c(cc3[C@@H](O)C3COC(=O)C32)OCO4)cc(OC)c1O (some centres not stated),64.9
14,O=C(Oc1ccc([N+](=O)[O-])cc1)N1CCC(C(O)(c2ccc3c(c2)OCO3)c2ccc3c(c2)OCO3)CC1,63
15,NC1=NC(=O)N2CC12 (configuration not stated),49.2
16,Cc1ccccc1-n1c(Cn2cnc3c(N)ncnc32)nc2cccc(C)c2c1=O,5.28
17,C[C@@H]1[C@H](O)[C@@H](C)C=CC=CCCC=CC=CC=CC=C[C@H](O[C@H]2O[C@@H](C)[C@H](O)[C@@H](N)[C@@H]2O)CC2O[C@](O)(C[C@@H](O)[C@H](O)CC[C@@H](O)C[C@@H](O)C[C@@H](O)CC(=O)O[C@H]1C)C[C@H](O)[C@H]2C(=O)O,94.4
18,Cc1nc(-c2ccc(-c3ccc(C(=O)N4CCc5cc6c(cc54)C4(CCN(C)CC4)CO6)cc3)c(C)c2)no1,76
19,C[C@H]1CCCC=CC2C[C@H](O)C[C@@H]2[C@H](O)C=CC(=O)O1 (some centres not stated),4.99
20,CN1[C@H]2CC(O)C[C@H]1[C@H]1O[C@H]12 (some centres not stated),11.1
21,COc1ccc2c(c1)CC[C@H]1[C@@H]2CC[C@]2(C)[C@@H](NCCCCCCN3C(=O)C=CC3=O)CC[C@H]12,62.7
22,N=c1c2c(-c3ccccc3)c(-c3ccccc3)n(Cc3ccccc3)c2ncn1C1CCC(O)CC1 (configuration not stated),10.7
